# In the supplement of paper PMC6555819:
# Key:
# Assay in all cases: PBM binding z-score (relative to random genomic background probes); higher = stronger binding; sequences stand for … in GC…GCGATTGACAGCGTAGAATGAAGG
# [1] = system: PPARg:RXRa DBDmut IVT, anti-RXR (DBD mutation: RXRa K156A/R161A, NR concentration 270 nM, RXRa partner concentration 90 nM)
# In short: (§1)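 Binding z-scores take random background probes as their reference. They come from custom Agilent 4×180K protein-binding microarrays incubated 1 h with ligand-free nuclear receptor dimers, with antibodies against each partner (one per run) detecting binding. Scanned fluorescence was regression-normalized.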
# [2] = system: PPARg:RXRa IVT, anti-PPARg (NR concentration 270 nM, RXRa partner concentration 90 nM)
# In short: as §1
# [3] = system: PPARg DBDmut:RXRa IVT, anti-PPARg (DBD mutation: PPARg1 K132A/R137A, NR concentration 270 nM, RXRa partner concentration 90 nM)
# In short: as §1
# [4] = system: PPARg DBDmut IVT, anti-PPARg (DBD mutation: PPARg1 K132A/R137A, NR concentration 270 nM)
# In short: as §1
# [5] = system: PPARg homodimer (NR concentration 180 nM)
# In short: as §1
# [6] = system: PXR:RXRa (NR concentration 270 nM, RXRa partner concentration 90 nM)
# In short: as §1
# [7] = system: PXR homodimer (NR concentration 270 nM)
# In short: as §1
# [8] = system: RARa:RXR (NR concentration 270 nM, RXRa partner concentration 90 nM)
# In short: as §1
# [9] = system: RARa homodimer (NR concentration 270 nM)
# In short: as §1
# [10] = system: RARb:RXRa (NR concentration 270 nM, RXRa partner concentration 90 nM)
# In short: as §1
Sequence,PBM binding z-score [1],PBM binding z-score [2],PBM binding z-score [3],PBM binding z-score [4],PBM binding z-score [5],PBM binding z-score [6],PBM binding z-score [7],PBM binding z-score [8],PBM binding z-score [9],PBM binding z-score [10]
TCTTGTAGATCAATAGCGGTTAAGAAAGTGCGCT,1.73,0.605,-0.463,0.835,0.226,0.449,0.123,0.439,0.667,-0.0234
CGTCCAAGGTTAGAGAGGTCAGTGAATGCCGAGT,0.939,1.57,-1.21,-1.38,2.67,4.07,7.59,3.61,1.11,3.66
ATCGAAAGGTCGACGAGGTCAGTATACACCGTTT,1.29,2.59,1.42,0.928,2.73,5.77,9.23,5.2,1.54,4.56
TAGCCTAGGACATTCAGGGGCCAGTATAGAAAGC,-0.851,-0.425,-0.632,-1.43,-1.03,-0.401,-0.611,-0.598,-0.859,0.541
CTCGAAAGGTCGTGCTCAGGTCAGTATACCAAAC,1.1,2.14,1.37,1.38,3.94,5.57,1.25,6.37,0.951,4.41
ACTGGCAGGCCAAGGGTCACTCAAGATTAGTCCG,-0.446,2.2,-0.302,-0.62,1.74,2.97,-0.0528,3.8,-0.0207,3.4
GATGCTAGGTCAGGTTGGTCAGCTAACGGGTACG,1.91,2.23,-0.346,-0.425,1.67,0.452,0.0675,0.755,-0.108,3.46
CCTACTGGGCCATTCAGAGGTCATTTATCATATG,3.98,4.38,1.61,0.342,2.27,4.91,2.24,4.44,0.704,2.79
TCTACTAGGTCAGTTGGTCAGCTAACGAGCTGCC,6.44,6.43,1.78,0.835,1.78,0.537,-0.418,0.904,0.501,3.46
CAAACTACGTCACGAAAGGTCAAAGTCGAATGAC,0.398,2.49,1.4,1.92,3.68,5.52,1.91,6.35,2.63,4.43
TCTTGTAGATCAGCAAGTTAAGAAAGCTGGCCAA,1.5,0.0775,0.0136,-0.449,-0.907,-0.095,-0.549,-0.2,-0.451,-0.472
TCTTGTAGATCAATGGAGGTTAAGAAAGTGCGCT,2.04,1.57,0.0784,1.12,-0.199,2.58,0.0457,1.16,0.49,0.504
GCAGACAGGTGAAAAGCAGGTAACTCAGGGTGGC,0.172,0.778,-0.581,-1.28,-0.799,-0.441,-0.329,0.143,-0.401,0.42
ACAGACAGATGAGTGAAGGTAACTCAGCTGGACG,-0.101,0.00181,0.781,0.138,0.692,-0.0478,0.186,0.101,0.524,-0.14
CGAACTAGGTCAGACCAGGACAGTGAAGGATGAT,7.38,7.63,1.83,0.713,0.868,1.61,-0.171,1.37,-0.466,3.2
TTACCAAGGTGCAAGGTCGTTGATGCACGCCTTG,-0.0401,1.05,-0.472,-0.179,0.87,1.16,0.648,1.13,-0.653,1.22
CGAACTAGGTCATCCAGCACAGTGAATACATTGA,8.26,8.11,2.99,2.39,1.64,1.47,0.241,2.25,0.526,3.71
GCGACTGGGGCAAAGCAGGTTAGCATAAGGTTGG,4.21,3.26,-0.633,-1.6,-0.037,-0.216,-0.676,0.00756,-0.55,0.773
ATCTCTCGGTAAAAGTTCAGTGAATCCCGAGGAT,-0.48,1.24,1.23,1.28,1.06,1.92,1.71,0.639,0.811,2.4
TCTAGTTGGTCAAGGGTCACACACTCGAAATGCG,2.52,5.1,1.64,0.978,4.73,4.32,0.895,5.98,2.83,3.94
AGTCAAAGTTCACTAGCTAACGTAAGATTCAGCT,-0.129,1.99,0.927,0.426,1.85,3.57,1.99,2.79,0.935,4.56
TCATATAGGTAAAAGGTGAAAGTAGGTGTGGTAA,5.54,5.11,1.51,2.06,2.38,2.11,0.728,3.45,2.24,2.06
GCTAGCAGGCCATTTCGGTCACTCAATGACGGGC,0.656,0.325,-0.625,-0.867,-0.364,-0.577,-0.577,-0.28,-1.42,1.07
GGAACGAGGGCATTCGTGTTGATAGCATGGCGAT,3.27,2.25,-0.566,-0.299,0.242,0.774,0.237,0.37,-0.471,1.62

Sequence,PBM binding z-score [1],PBM binding z-score [2],PBM binding z-score [3],PBM binding z-score [4],PBM binding z-score [5],PBM binding z-score [6],PBM binding z-score [7],PBM binding z-score [8],PBM binding z-score [9],PBM binding z-score [10]
AGTCAAAGTTCAGGACGAGGTAAGGTAAAGCACG,-0.019,1.69,0.348,-0.0383,2.01,2.5,1.18,2.42,1.06,4.4
ACAATGAGGTTATACGTAGATCAGGGAAGAAAGT,2.72,1.93,1.33,1.68,0.816,1.19,0.655,1.82,0.312,1.69
CGTCCAAGGTCAATGCTAGGTCAGTGACAGCATT,3.59,4.07,0.933,0.0917,5.74,4.98,1.04,6.17,2.41,5.26
TCATATAGGTAAATGCTAGGTGGAAGTCCGATCT,3.98,2.01,1.68,0.774,0.237,0.234,0.0145,0.241,0.904,0.253
AGAACGAGGGCACGCTGAGTTGATAGGAGAGTAG,3.83,3.7,0.653,0.276,0.451,1.1,0.0753,0.906,-0.652,2.37
ATCGAAAGGTCGACGAGGTGAGCATACACCGTTT,0.211,2.48,1.06,0.825,1.88,2.91,0.446,3.9,0.74,3.9
CCTAGTTGGTCAGGAGGTCACGCACCGGATATGA,1.74,4.03,0.246,-0.0131,3.74,4.85,1.04,5.52,2.11,4.06
CCGAGTAGGTTACGGGGCATTCAGGCAACGGTGA,3.97,4.11,-0.288,-0.815,0.551,0.0878,-0.35,0.636,-0.584,1.5
TCTCGGAGGACACGAAGGTCCGAGCTTTCCAGAG,1.24,-0.478,-0.785,-1.37,-0.731,-0.253,-0.438,-0.322,-1.26,1.56
CCAACTAGGTCACGAAAGGTCAAAGTCGAATGAC,8.35,8.54,1.23,0.869,6.09,7.02,3.52,7.39,3.62,5.63
ACTAGCAGGCCATGGGTCACTCAAGATTAGTCCG,0.912,2.7,-0.371,-0.346,0.473,0.85,-0.43,1.56,-0.392,1.94
TCTGCTAGGTCAACCATGGTCAGCTAATCTGCTA,4.75,4.6,-0.545,-0.0168,1.65,2.47,-0.872,2.3,-0.434,4.21
TCTATTAGTTGAAGCGCAACCGACGAGTCCGTTT,2.22,0.202,0.484,1.23,0.5,0.326,0.219,0.126,0.262,0.271
CAGCCTAGGTCATGGCCAGTATAGGAGGAACGTT,2.64,2.68,-0.045,-0.826,1.72,1.53,-0.702,2.45,0.132,3.99
TCTAGCAGGCCAGAGGGGCACTCAAGAGGTACGG,0.959,-0.0435,-0.531,-0.834,-0.877,-0.511,-0.673,-0.329,-0.905,0.329
TCATATAGGTAATACAGGTGGAAGTCGGCATCTA,4.03,2.31,1.36,0.905,0.801,0.571,0.602,0.763,1.5,0.515
CAAACTAGGTCACCGGAAGGTCCAAGTCCGCATG,8.74,8.78,2.63,2.9,2.36,2.43,-0.0607,3.18,1.11,4.39
TAGCCTAGGTCATGGGTCAGTATACCACGCGAAC,1.91,4.28,1.25,0.834,2.55,2.92,0.237,4.22,0.889,4.1
TTACCAAGGTGATAGGTCGTTGATGCACGCCTTG,1.07,2.82,0.428,0.413,1.26,0.611,-0.14,1.36,-0.163,1.07
CCGACTGGGGCAAAGGTTTCCATACTCAGTACGA,5.1,4.87,-0.186,-0.49,0.0767,-0.0306,-0.339,0.0342,-0.339,0.737
TCTTGTAGATCAACAGGAGGCTAAGAAAGATCGA,1.2,0.746,0.507,0.151,-1.21,-0.24,-0.799,-0.313,-0.265,-0.249
ATCTCTAGGTAAATTTCAGTGAAAGATCGATAGA,1.2,1.5,1.22,1.58,0.671,0.0865,0.265,0.745,1.29,-0.125
ATATCTAGGTTAAGGGTCATTCAGGTTGGTTCGC,7.59,8.2,6.43,4.16,4.9,5.61,3.45,5.91,3.76,3.98
AGAACGGGGGCAATGAGTTGATAGCACGGGTGGC,4.36,5.56,9.77,9.9,1.96,3.74,6.38,2.68,1.18,3.02
